Experimental data from PubChem BioAssay.
The source made the active and inactive calls.

What was measured:
[1] = small molecules captured by biotinylated probe aFSTL3 – biochemical, small-molecule microarray, fluorescence 635/667, stem cell growth factor project, primary screen (AID 1064); conditions: higher = more signal;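 note: measures binding of the biotinylated anti-FSTL3 antibody to printed compounds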
[2] = binders from COS7 lysate, DM2A8 probe, primary screen, torsin A project, cell lysate, small-molecule microarray, fluorescence 635/667 (AID 1065); conditions: higher = more signal, COS7 lysate expressing mutant human TOR1A
[3] = small molecules captured by biotinylated probe aFGF2 – biochemical, small-molecule microarray, fluorescence 635/667, stem cell growth factor project, primary screen (AID 1067); conditions: higher = more signal;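 note: measures binding of biotinylated aFGF2 protein to printed compounds on slides; z-score merges feature fluorescence and signal-to-noise across triplicate slides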
[4] = small molecules captured by biotinylated probe aFGF10 – biochemical, small-molecule microarray, fluorescence 635/667, stem cell growth factor project, primary screen (AID 1071); conditions: higher = more signal;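 note: score merges 667 nm spot intensity and signal to noise from triplicate slides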
[5] = biological target: Neurogenic locus notch homolog protein 2 (Homo sapiens) (UniProt Q04721); assay: small molecules binding Notch2 protein – biochemical, small-molecule microarray, 635 nm fluorescence, stem cell growth factors, primary screen (AID 1073); conditions: higher = more signal
[6] = biological target: Pro-neuregulin-1, membrane-bound isoform (Homo sapiens) (UniProt Q02297); assay: small molecules binding neuregulin-1 protein – biochemical, small-molecule microarray, fluorescence 635/667, psychiatric disease protein project, primary screen (AID 1075); conditions: NRG1 binding, 635 nm fluorescence, higher = more signal;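 note: score combines 667 nm spot fluorescence with signal to noise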
[7] = test system: Neuregulin-1 EGF-like domain; assay: small molecules binding NRG1 EGF domain – biochemical, small-molecule microarray, 635 nm fluorescence, primary screen (AID 1081); conditions: higher = more signal;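 note: binding of the protein to compounds printed on small-molecule microarray slides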
[8] = FRG1 expression reporter modulators in myotubes – cell-based, C2C12 myotubes, firefly/Renilla luciferase, luminescence, FRG1 inhibition for FSHD, primary screen (AID 1084); conditions: FRG1 promoter luciferase, higher = more signal, called active from +8 up or from −8 down
[9] = small molecules captured by biotinylated probe aFST – biochemical, small-molecule microarray, fluorescence 635/667, stem cell growth factor project, primary screen (AID 1086); conditions: higher = more signal;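 note: score merges 667 nm fluorescence with signal-to-noise of each printed compound spot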
[10] = binders of probe aHhip on microarray, primary screen, stem cell growth factor project, biochemical, small-molecule microarray, fluorescence 635/667 (AID 1087); conditions: higher = more signal;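 note: score merges spot fluorescence at 667nm with spot signal to noise ratio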
[11] = test system: PRMT1 (protein arginine N-methyltransferase 1); assay: small molecules binding arginine methyltransferase PRMT1 – biochemical, small-molecule microarray, 635 nm fluorescence, primary screen (AID 1088); conditions: higher = more signal;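 note: binding of Prmt1 protein to compounds spotted on small-molecule microarray slides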
[12] = growth effects on S. cerevisiae YJM789 – YJM789 clinical isolate, OD600, 24 h, basal, primary screen (AID 1089); conditions: higher = more signal, called active from +8 up or from −8 down;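 note: growth of clinical yeast isolate S. cerevisiae YJM 789 seeded 1000 cells per well; test concentration not given here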
[13] = S. pombe growth modifiers, basal conditions – strain 972, OD600, 24 h, no modulator, primary screen (AID 1090);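 note: basal condition with compound alone and no growth modifier present; test concentration not given here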; conditions: S. pombe 972 growth, higher = more signal, called active from +8 up or from −8 down
[14] = budding yeast growth modifiers under rapamycin – strain BY4716, OD600, 96 h, primary screen (AID 1091); note: test concentration not given here; conditions: S. cerevisiae BY4716 + rapamycin, higher = more signal, called active from +8 up or from −8 down
[15] = biological target: Torsin-1A-interacting protein 2 (Homo sapiens) (UniProt Q8NFQ8); assay: small molecules binding lysate-expressed LULL1 – cell lysate, human LULL1 lysate, 635/667 nm fluorescence, primary screen (AID 1092); conditions: small-molecule microarray, hLULL1 lysate binding, 635 nm fluorescence; higher = more signal;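 note: probe is lysate of COS7 cells overexpressing human LULL1; score merges per-feature 667 nm fluorescence with signal-to-noise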
[16] = optical density change of DRC41 E. coli – strain DRC41, OD650, 24 h, E. coli filamentation project, primary screen (AID 1093);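 note: MC1000 strain lacking acrAB efflux and sulA so SOS filamentation is blocked; test concentration not given here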; conditions: E. coli DRC41 growth, higher = more signal, called active from +8 up or from −8 down
[17] = probe aLefty2 binding to arrayed compounds – biochemical, biotinylated probe, 635/667 nm fluorescence, primary screen (AID 1094); conditions: small-molecule microarray, higher = more signal;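 note: score merges spot fluorescence near 667 nm with spot signal-to-noise ratio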
[18] = test system: Noggin (protein binding on small-molecule microarray); assay: small molecules binding Noggin protein – biochemical, 635/667 nm fluorescence, primary screen (AID 1095); conditions: 635 nm fluorescence, higher = more signal;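 note: score merges 667 nm feature fluorescence with signal to noise over triplicate slides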
[19] = biological target: Neurogenic locus notch homolog protein 3 (Homo sapiens) (UniProt Q9UM47); assay: small molecules binding NOTCH3 protein – biochemical, 635/667 nm fluorescence, primary screen (AID 1096); conditions: small-molecule microarray, 635 nm fluorescence, higher = more signal
[20] = probe aEGFR binding to arrayed compounds – biochemical, biotinylated probe, 635/667 nm fluorescence, primary screen (AID 1097); conditions: small-molecule microarray, higher = more signal;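 note: probe is a biotinylated anti-EGFR antibody binding compounds printed on slides; score combines fluorescence near 667 nm and signal to noise of each spot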

Neurogenic locus notch homolog protein 2 (Homo sapiens), sequence (Q04721 whole entry, looked up, canonical isoform): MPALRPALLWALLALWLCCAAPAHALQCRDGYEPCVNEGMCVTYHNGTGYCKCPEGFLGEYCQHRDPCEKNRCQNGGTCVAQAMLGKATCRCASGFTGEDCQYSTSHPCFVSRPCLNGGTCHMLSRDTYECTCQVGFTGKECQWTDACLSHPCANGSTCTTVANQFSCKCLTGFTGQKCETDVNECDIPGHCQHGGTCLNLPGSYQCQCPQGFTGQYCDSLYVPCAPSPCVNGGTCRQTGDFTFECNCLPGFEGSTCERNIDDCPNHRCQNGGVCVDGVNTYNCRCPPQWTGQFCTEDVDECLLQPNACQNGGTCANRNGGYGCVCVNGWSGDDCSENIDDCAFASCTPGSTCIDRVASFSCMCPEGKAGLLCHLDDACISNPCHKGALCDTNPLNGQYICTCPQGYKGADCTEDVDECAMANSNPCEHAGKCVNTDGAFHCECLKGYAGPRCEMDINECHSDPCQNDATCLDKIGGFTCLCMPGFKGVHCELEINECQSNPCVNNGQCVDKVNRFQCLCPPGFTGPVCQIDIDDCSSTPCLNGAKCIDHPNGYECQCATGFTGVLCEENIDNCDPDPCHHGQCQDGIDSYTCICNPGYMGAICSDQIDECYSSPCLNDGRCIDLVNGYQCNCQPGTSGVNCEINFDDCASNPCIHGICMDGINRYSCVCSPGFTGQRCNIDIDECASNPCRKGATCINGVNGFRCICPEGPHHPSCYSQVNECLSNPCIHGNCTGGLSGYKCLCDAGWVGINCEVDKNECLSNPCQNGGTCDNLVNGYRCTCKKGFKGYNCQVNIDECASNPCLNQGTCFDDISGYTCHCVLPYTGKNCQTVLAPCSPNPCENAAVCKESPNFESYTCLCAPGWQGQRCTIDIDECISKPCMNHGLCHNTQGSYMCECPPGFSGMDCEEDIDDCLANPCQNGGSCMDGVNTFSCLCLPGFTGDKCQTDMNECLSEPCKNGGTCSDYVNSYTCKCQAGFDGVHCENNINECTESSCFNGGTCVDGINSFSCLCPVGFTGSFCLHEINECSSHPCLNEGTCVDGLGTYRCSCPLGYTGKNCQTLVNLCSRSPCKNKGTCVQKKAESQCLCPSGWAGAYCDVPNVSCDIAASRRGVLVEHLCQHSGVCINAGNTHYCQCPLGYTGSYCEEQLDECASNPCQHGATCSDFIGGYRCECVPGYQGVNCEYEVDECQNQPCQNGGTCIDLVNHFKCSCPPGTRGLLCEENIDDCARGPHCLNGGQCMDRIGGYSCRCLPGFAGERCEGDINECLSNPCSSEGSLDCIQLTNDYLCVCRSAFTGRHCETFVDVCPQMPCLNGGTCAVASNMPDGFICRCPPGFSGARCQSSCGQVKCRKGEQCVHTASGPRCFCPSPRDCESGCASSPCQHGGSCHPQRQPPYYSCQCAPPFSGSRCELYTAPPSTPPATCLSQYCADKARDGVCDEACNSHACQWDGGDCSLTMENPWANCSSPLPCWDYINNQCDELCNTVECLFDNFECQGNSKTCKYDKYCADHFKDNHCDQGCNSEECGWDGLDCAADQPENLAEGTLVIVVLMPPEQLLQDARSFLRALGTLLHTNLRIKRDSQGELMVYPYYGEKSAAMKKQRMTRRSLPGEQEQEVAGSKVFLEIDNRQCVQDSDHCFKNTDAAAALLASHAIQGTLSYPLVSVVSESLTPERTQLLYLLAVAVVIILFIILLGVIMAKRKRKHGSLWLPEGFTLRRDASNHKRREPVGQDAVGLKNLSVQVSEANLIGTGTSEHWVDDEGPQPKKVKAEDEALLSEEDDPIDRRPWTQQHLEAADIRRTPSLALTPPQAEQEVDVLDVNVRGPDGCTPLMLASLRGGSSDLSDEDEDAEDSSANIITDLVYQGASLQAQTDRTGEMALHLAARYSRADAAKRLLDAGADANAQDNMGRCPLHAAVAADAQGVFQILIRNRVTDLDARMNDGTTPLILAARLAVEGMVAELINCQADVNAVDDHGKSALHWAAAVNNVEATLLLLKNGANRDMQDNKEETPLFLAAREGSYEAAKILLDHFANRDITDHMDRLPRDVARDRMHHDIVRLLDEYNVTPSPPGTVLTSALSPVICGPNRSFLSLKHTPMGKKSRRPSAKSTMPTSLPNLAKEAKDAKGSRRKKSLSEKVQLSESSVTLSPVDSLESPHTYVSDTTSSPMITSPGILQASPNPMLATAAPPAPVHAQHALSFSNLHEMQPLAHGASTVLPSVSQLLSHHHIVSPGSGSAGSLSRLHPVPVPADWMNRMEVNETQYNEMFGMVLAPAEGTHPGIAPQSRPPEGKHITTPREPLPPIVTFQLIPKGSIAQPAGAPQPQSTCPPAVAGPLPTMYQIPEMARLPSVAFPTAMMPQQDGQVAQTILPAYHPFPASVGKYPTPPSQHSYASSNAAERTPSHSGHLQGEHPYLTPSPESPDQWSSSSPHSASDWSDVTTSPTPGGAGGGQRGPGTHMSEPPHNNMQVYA
Neurogenic locus notch homolog protein 3 (Homo sapiens), sequence (Q9UM47 whole entry, looked up): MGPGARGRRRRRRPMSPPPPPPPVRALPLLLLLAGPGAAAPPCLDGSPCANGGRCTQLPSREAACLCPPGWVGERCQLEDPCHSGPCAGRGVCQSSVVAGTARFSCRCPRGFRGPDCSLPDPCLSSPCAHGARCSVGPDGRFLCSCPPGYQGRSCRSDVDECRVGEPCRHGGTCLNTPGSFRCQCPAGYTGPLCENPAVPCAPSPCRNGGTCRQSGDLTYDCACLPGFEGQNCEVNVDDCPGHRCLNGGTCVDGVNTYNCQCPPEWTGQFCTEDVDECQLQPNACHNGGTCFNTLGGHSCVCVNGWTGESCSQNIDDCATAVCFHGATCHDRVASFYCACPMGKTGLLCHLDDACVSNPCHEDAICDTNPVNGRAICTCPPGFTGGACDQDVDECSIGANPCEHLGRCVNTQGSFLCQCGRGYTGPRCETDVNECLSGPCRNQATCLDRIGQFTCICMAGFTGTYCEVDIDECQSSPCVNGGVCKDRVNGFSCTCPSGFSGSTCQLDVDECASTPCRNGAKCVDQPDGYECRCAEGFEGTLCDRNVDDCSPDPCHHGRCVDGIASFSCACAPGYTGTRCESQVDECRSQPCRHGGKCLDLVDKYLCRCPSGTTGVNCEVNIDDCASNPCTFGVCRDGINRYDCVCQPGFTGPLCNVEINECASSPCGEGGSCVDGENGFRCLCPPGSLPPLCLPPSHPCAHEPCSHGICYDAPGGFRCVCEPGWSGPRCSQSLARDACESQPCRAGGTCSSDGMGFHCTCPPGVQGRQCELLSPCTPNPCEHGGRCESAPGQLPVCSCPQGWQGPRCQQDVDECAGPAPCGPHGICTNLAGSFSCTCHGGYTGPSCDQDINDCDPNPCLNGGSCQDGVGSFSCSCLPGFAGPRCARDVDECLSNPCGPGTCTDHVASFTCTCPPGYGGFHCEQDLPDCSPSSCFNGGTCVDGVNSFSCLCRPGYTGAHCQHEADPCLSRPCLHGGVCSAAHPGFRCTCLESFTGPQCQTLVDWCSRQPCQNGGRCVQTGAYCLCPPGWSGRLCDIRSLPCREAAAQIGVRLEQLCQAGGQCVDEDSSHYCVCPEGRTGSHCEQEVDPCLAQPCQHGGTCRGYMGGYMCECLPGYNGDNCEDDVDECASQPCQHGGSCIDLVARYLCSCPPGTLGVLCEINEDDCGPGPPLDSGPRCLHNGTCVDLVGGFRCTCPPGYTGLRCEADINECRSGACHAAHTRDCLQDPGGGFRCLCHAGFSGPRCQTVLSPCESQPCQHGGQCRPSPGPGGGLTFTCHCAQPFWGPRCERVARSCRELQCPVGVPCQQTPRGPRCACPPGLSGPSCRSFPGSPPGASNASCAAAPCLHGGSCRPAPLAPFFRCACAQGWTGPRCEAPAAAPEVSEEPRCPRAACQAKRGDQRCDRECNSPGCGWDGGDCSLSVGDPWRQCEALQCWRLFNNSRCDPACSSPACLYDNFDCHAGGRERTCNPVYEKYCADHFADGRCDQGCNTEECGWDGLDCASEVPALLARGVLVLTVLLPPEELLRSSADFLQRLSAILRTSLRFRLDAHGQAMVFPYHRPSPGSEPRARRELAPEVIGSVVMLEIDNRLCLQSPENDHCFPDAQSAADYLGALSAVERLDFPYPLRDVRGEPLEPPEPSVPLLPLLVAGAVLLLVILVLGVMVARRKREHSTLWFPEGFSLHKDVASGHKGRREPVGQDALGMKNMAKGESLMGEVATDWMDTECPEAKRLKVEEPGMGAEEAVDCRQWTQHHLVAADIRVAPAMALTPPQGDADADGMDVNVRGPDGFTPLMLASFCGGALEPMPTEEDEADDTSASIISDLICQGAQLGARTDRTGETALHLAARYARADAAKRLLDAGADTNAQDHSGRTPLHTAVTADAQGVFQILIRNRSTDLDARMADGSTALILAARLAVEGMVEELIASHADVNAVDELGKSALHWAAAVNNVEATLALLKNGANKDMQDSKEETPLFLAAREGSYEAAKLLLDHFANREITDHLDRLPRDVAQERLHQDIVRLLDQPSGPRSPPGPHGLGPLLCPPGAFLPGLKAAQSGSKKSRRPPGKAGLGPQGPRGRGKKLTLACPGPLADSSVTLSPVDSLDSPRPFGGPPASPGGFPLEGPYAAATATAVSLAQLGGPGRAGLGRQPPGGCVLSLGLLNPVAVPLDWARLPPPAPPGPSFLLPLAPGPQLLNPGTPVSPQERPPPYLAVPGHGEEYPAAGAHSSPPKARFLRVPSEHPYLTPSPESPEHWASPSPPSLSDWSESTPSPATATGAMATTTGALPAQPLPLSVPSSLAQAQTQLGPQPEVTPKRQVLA

| SMILES | composite z-score [1] | composite z-score [2] | composite z-score [3] | composite z-score [4] | composite z-score [5] | composite z-score [6] | composite z-score [7] | z-score [8] | composite z-score [9] | composite z-score [10] | composite z-score [11] | z-score [12] | z-score [13] | z-score [14] | composite z-score [15] | z-score [16] | composite z-score [17] | composite z-score [18] | composite z-score [19] | composite z-score [20] |
| --- | --- | --- | --- | --- | --- | --- | --- | --- | --- | --- | --- | --- | --- | --- | --- | --- | --- | --- | --- | --- |
| COc1cc2c(cc1O)C(c1cccs1)N(Cc1cccc(OC(F)(F)F)c1)CC2 (stereo not given) | 0.0011 | 0.61 | -0.114 | -0.0012 | 0.192 | 1.39 | 0.774 | -0.79 (inactive) | -0.146 | -0.164 | 1.46 | -2.16 (inactive) | -8.15 (active) | -2.63 (inactive) | 2.1 | -0.878 (inactive) | -0.0785 | -0.648 | 0.108 | -0.139 |
| COCCCNC(=O)[C@@]1(Cc2ccccc2CN=[N+]=[N-])N=C(c2ccc(OCCCO)cc2)O[C@H]1c1ccccc1CN=[N+]=[N-] | -0.152 | 0.321 | 0.154 | 0.916 | 1.27 | 1.96 | 1.11 | 0.399 (inactive) | 1.43 | -0.286 | 1.24 | -2.06 (inactive) | -1.07 (inactive) | 26.7 (active) | 3.34 | 1.71 (inactive) | 0.239 | 0.406 | 0.885 | -0.067 |
| C=CC[C@]1(C(=O)NCc2ccccc2)N=C(c2ccc(OCCCO)cc2)O[C@H]1c1ccccc1CN=[N+]=[N-] | 0.0143 | 0.234 | 0.053 | 0.505 | 1.54 | 1.05 | 1.11 | -2.43 (inactive) | 1.02 | 0.0854 | 1.35 | -0.755 (inactive) | -0.175 (inactive) | 1.54 (inactive) | 2.87 | -0.765 (inactive) | 0.0634 | 0.853 | 1.06 | 0.107 |
| COCCOC(=O)N1C(=O)[C@@]2(c3ccccc31)[C@H](C(N)=O)[C@H]1C(=O)O[C@H](c3ccccc3)[C@H](c3ccccc3)N1[C@@H]2c1ccc(O)cc1 | 0.0458 | 0.209 | 0.0709 | 0.166 | -0.248 | 1.32 | 1.24 | -0.939 (inactive) | -0.404 | 0.0215 | 1.38 | -1.19 (inactive) | -1.3 (inactive) | 0.695 (inactive) | 3.1 | 0.628 (inactive) | -0.166 | -0.32 | 0.129 | -0.171 |
| COc1ccc(-c2cc3c(c(Cc4ccccc4)n2)[Si](C(C)C)(C(C)C)OC3)cn1 | -0.305 | 0.28 | -0.0668 | 0.0198 | 0.0333 | -0.53 | -0.723 | -1.27 (inactive) | 0.29 | -0.236 | -0.738 | 1.64 (inactive) | -0.27 (inactive) | 1.41 (inactive) | -0.655 | -1.41 (inactive) | -0.115 | -0.154 | -0.459 | -0.16 |
| [N-]=[N+]=Nc1ccccc1C[C@]1(C(=O)NCC(O)CO)N=C(c2ccc(OCCCO)cc2)O[C@H]1c1ccccc1 (stereo not given in full) | 0.451 | 0.533 | -0.0328 | 0.0717 | 0.641 | 1.93 | 0.867 | -0.666 (inactive) | 1.56 | -0.0391 | 0.909 | 1.25 (inactive) | 0.0558 (inactive) | 0.568 (inactive) | 2.2 | 0.291 (inactive) | 0.322 | -0.5 | 0.394 | -0.0826 |
| C=CC1c2cc(O)c(OC)cc2CCN1Cc1cccc(OC(F)(F)F)c1 (stereo not given) | 0.335 | -0.145 | -0.103 | -0.605 | -0.137 | 1.59 | 1.1 | 0.385 (inactive) | -0.108 | -0.268 | 1.22 | -26 (active) | -20.2 (active) | -3.13 (inactive) | 3.88 | 0.148 (inactive) | -0.129 | -0.0799 | -0.344 | -0.125 |
| COc1ccccc1CN1C(=O)c2ccccc2[C@@H](C(=O)NCc2ccccc2)[C@@H]1c1ccc(CO)cc1 | -0.232 | 0.939 | -0.171 | -0.298 | 0.0668 | 1.1 | 1.26 | -2.9 (inactive) | 0.635 | -0.34 | 0.713 | 0.649 (inactive) | 0.417 (inactive) | 0.253 (inactive) | 2.33 | 0.409 (inactive) | -0.26 | 0.286 | 0.271 | -0.336 |
| CCOC(=O)C1=CC[C@@H](c2ccccc2)N(S(=O)(=O)c2ccc(C)cc2)[C@H]1c1ccc(CC)cc1 | 0.114 | -0.0251 | -0.0056 | 0.421 | 1.4 | 0.863 | 1.06 | -3.16 (inactive) | 0.762 | -0.0618 | 1.27 | 0.891 (inactive) | 1.94 (inactive) | 2.17 (inactive) | 2.02 | -0.315 (inactive) | 0.05 | -0.503 | 0.716 | 0.279 |
| COC(=O)[C@@]1(Cc2ccc(OC)cc2)[C@H]2c3cc(C(=O)N(C)C)n(Cc4ccc(C(F)(F)F)nc4)c3C[C@H]2CN1C(=O)c1ccccc1 | 0.125 | 0.114 | 0.0343 | 0.459 | 1.53 | 1.34 | 1.01 | 0.515 (inactive) | 0.597 | -0.0237 | -1.54 | 0.643 (inactive) | 1.7 (inactive) | 0.473 (inactive) | 2.17 | 0.379 (inactive) | 0.498 | 0.243 | -0.055 | 0.338 |
